Shown are actives, neighbours in structure and some others; about 3.5% of the full set was active somewhere.
FBW7 act = human FBW7 E3 ligase activation, primary screen | Q969H0 | AlphaScreen FBW7–phospho-cyclin E peptide binding, activator screen | normalized activity (activation), % at 26.1 µM | 650,000 tested, 0.13% active; in the data active = normalized activity above about 1.9%;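 note: purified mutant Fbw7 with reduced substrate affinity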
MITF primary = inhibitors of human MITF; 650,000 tested, 0.91% active; AID 1259374; AlphaScreen MITF homodimerization, bead proximity signal; inhibition, % at 2.6 µM; in the data active = inhibition above about 50%;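 note: 0% = vehicle wells with protein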
GPR151 activ = human GPR151 activation; Q8TDV0; PathHunter beta-arrestin GPR151 cells, luminescence; activation, % at 11.2 µM; 650,000 tested, 1% active; in the data active = activation above about 4.9%;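 note: 0% = median of compound wells and 100% = cells with positive control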
Target sequence (Q8TDV0 whole entry, looked up): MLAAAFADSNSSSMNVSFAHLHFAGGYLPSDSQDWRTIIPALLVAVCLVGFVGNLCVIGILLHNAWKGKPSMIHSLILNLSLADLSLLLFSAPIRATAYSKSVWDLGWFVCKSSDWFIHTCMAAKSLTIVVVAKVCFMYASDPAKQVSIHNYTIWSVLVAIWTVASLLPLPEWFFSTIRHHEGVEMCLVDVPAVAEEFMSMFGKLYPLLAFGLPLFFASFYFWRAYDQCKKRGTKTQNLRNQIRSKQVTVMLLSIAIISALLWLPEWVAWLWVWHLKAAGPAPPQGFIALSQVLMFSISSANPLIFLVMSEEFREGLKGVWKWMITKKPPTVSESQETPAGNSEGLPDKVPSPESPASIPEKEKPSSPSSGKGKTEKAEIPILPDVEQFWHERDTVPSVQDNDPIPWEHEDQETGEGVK
TEAD-YAP inh = TEAD-YAP interaction inhibition; HEK-TIYL cells, TEAD-Gal4/YAP UAS-luciferase luminescence; inhibition, % at 9.12 µM; 640,000 tested, 1.4% active; in the data active = inhibition above about 32%;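 note: 0% = median of test compound wells and 100% = reference inhibitor wells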
The depositor's hits bear a star.

SMILES	FBW7 act	MITF primary	GPR151 activ	TEAD-YAP inh
Oc1ccc(/C=N/Nc2nnc3c(n2)[nH]c2ccccc23)c(O)c1	-1	19	0	56*
CCOc1cc(/C=N/NC(=O)Cn2c(-c3nonc3N)nc3ccccc32)ccc1O	0	6	0	46*
COc1cc(OC)cc(C(=O)NNC(=O)Nc2ccccc2F)c1	0	1	0	2
O=C1CCCN1CCCNc1nc2ncnc(Nc3ccc(N4CCOCC4)cc3)c2[nH]1	0	17	-2	38*
O=C(Nc1ccc2[nH]ncc2c1)C1CCCN1C(=O)Nc1ccc(Cl)cc1 (centres undefined)	0	14	0	-2
OC1CCN(c2cccc(-c3ccnc(Nc4ccc(-n5ccnn5)cc4)n3)c2)CC1	0	-3	0	37*
COc1ccc(-c2nnc3n2N=C(c2ccc(F)cc2)CS3)cc1	1	15	-1	14
CC(=O)c1cn(CC(=O)Nc2cccc(C)c2C)c2ccccc12	0	-2	0	40*
CC(C)C(NC(=O)c1ccc(Cl)cc1Cl)C(=O)Nc1ccc(N)c([N+](=O)[O-])c1 (centres undefined)	0	2	2	-19
N#Cc1ccc(C(=O)Nc2cccc(-c3nc4ncccc4o3)c2)c(F)c1	0	-12	0	2
O=c1cc2oc3cc(O)c(O)cc3c(-c3ccc4c(c3)OCO4)c-2cc1O	-1	113*	-1	18
O=C1COc2ccc(C(=O)O)cc2N1	0	9	0	7
O=C1c2ccccc2C(=O)c2cc(S(=O)(=O)O)c(O)cc21	-1	64*	-1	0
CCn1ccnc1CN1CCN(Cc2ccc(C)cc2)C(CCO)C1 (centres undefined)	0	21	3	1
O=C(N/N=C/c1cccc2ccccc12)c1n[nH]c2c1CCC2	0	15	-1	47*
CCOC(=O)c1[nH]c(C)c(C(=O)Nc2cccc(C)c2C)c1C	0	8	1	42*
COc1cccc2c1OC(c1ccc(SC)cc1)N1N=C(c3ccc(F)cc3)CC21 (centres undefined)	0	6	1	2
O=C(Cn1nc(C2CC2)cc1C(=O)N1CCCC1)Nc1ccccc1Cl	0	-3	-1	3
CC(C)=C/C(C)=N\NC(=O)c1ccccc1O	0	13	0	10
Cc1cccc(NS(=O)(=O)c2nnc(NC(=O)c3ccccc3F)s2)c1	0	-5	-2	-3
COc1cc(Nc2nc(-c3ccc(C(N)=O)cc3)nc3c2ncn3-c2ccccc2)cc(OC)c1OC	0	-8	1	15
COC(=O)c1cc2ccsc2n1Cc1cccc(OC)c1	0	3	4	-10
O=C(Nc1nnc(C23CC4CC(CC(C4)C2)C3)s1)c1ccco1	1.9*	11	-1	-16
O=C(NCc1cccnc1)C(=O)Nc1ccc(Cl)c(Cl)c1	0	-3	-1	-4
CCOc1ccc(-c2cc(C(=O)N/N=C/c3ccccn3)[nH]n2)cc1	0	21	1	34*
SMILES	FBW7 act	MITF primary	GPR151 activ	TEAD-YAP inh
O=C(Cn1c(=O)oc2ccccc21)Nc1ccnc2ccccc12	0	6	1	32*
CNC(=O)c1ccccc1Nc1cc(Nc2ccc3[nH]nc(C4=CCNCC4)c3c2)ncc1C(F)(F)F	0	2	1	-36
CCOc1ccc(Nc2nc(-c3c(C)nc4ccccn34)cs2)cc1	1	3	0	70*
COc1cccc(-c2cc(=O)c3ccccc3o2)c1N	0	-11	-2	-53
Cc1ccc(-c2c3c(nc4sc(C(N)=O)c(N)c24)CCCC3)o1	0	55*	0	6
O=C(NCCc1nc(-c2ccccc2)cs1)c1cccc(C(=O)NCCc2nc(-c3ccccc3)cs2)c1	0	-3	1	48*
CN(C)S(=O)(=O)c1ccc(C(=O)Nc2ccc(-c3nc4ccccc4[nH]3)cc2)cc1	5.0*	-31	1	-41
Cc1ccc2nc(-c3ccc(SCC(N)=O)nc3)[nH]c2c1	0	-5	1	53*
CCc1nc2sc(C(=O)c3ccc4c(c3)OCO4)c(N)c2cc1C	1	-5	0	40*
CC(C)(C)C1CCc2c(sc(NC(=O)c3ccccc3F)c2C(=O)O)C1 (centres undefined)	1	8	-1	43*
Cc1cccn2cc(-c3ccc(NC(=O)C(C)C)cc3)nc12	0	14	-2	-20

Screening data deposited in PubChem by The Scripps Research Institute Molecular Screening Center.
